Compounds with a hit are over-represented: about 11% of the library has one in this group of screens.
ALDH1A1 inh: blocks purified human ALDH1A1 activity; P00352; Purified ALDH1A1, NADH fluorescence, propionaldehyde substrate; Potency, µM (series often up to 75.3 µM), for the others: top-dose activity, negative = inhibition, most hits filed as inhibitors; 220,000 compounds, 7.3% hits; active means well fitted inhibition curve with a large enough effect, not every such curve was filed as active; inconclusive means small, poorly fitted or top-dose-only effect, or another doubt; inactive means no such curve, though single readings can be large or run the other way;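 further: potency means the concentration at half of the fitted maximal effect; plate controls were no enzyme wells and a reference inhibitor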
Target sequence (P00352 whole entry, looked up): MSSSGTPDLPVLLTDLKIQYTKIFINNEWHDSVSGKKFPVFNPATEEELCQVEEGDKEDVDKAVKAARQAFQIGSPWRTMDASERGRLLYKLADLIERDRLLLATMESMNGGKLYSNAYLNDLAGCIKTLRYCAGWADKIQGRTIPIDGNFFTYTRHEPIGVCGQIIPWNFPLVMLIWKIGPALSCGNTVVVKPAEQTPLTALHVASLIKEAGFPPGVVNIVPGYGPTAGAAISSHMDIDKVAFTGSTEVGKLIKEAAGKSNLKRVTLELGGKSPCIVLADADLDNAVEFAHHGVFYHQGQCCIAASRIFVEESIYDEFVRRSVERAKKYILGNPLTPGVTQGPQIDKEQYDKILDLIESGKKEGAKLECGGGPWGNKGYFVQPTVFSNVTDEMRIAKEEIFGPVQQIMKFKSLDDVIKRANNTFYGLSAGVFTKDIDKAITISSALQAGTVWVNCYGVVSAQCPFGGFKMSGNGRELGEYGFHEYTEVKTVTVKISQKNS
IMPase Li inh: IMPase inhibition in cells with lithium potentiation | CHO-M1 cells, IP1 TR-FRET (IP-One), carbachol + lithium | Potency, µM (series often up to 59.4 µM), without a hit: at the highest dose activity, negative = IMPase inhibition, actives largely listed as inhibitors | 210,000 compounds, 0.35% hits | AID 1457;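 further: IP1 builds up when IMPase is blocked and the TR-FRET signal falls; potency means the concentration at half of the fitted maximal effect; plate controls were basal vehicle for no effect and high inhibitor control for full effect; nearly all actives have a fitted effect of over 50% in size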
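CHO cells stably expressing M1 receptor (2000/well, cultured 16–30 h) treated 30 min at 37C with compound plus low lithium. Cytosolic IP1 by TR-FRET (665/620 ratio and 620 channel) after 10 min lysis; AC50 by Hill fit.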
PNC assembly inh: inhibitors of perinucleolar compartment assembly. PC3M PTB-GFP, PNC prevalence imaging, 16 h; stronger effect = lower value. activity change (PNC), negative = inhibition, % at 10 µM. 140,000 compounds, 3.1% hits. AID 2417;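 active means readout at or below -70, meaning at least 70% loss of cells showing the perinucleolar compartment, a nuclear body marking cancer cells; inconclusive means readout between -30 and a set limit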;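 further: plate controls were DMSO wells for no effect and camptothecin positive control wells for full effect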
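Read-out is percentage of cells bearing a perinucleolar compartment, from automated 20x imaging of fixed, Hoechst-stained PC3M PTB-GFP cells. Cells were seeded 4 h, then exposed 16 h to compound (23 nl of library stock) in duplicate plates.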
HPGD block: inhibitors of human 15-hydroxyprostaglandin dehydrogenase (HPGD); Potency, µM, for inactives: at the highest dose activity change, negative = inhibition, hits mostly inhibitors; P15428; 150,000 compounds, 4.3% hits; AID 894; purified HPGD, NADH fluorescence kinetic, PGE2 substrate; active means well fitted inhibition curve with a large enough effect, not every such curve was filed as active; inconclusive means small, poorly fitted or top-dose-only effect, or another doubt; inactive means no such curve, though single readings can be large or run the other way; further: potency means the concentration at half of the fitted maximal effect
Target sequence (P15428 whole entry, looked up): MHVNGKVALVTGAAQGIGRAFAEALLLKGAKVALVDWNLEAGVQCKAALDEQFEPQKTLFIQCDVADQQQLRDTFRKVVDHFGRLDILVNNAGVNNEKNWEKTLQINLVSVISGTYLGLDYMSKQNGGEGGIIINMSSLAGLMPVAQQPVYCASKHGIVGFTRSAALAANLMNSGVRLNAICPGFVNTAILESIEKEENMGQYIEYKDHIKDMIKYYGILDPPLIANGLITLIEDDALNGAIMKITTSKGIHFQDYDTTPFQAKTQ
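NADH formation kinetics: reaction with 30 uM PGE2 and 1 mM NAD+ (final), 20 nM enzyme, Tris-HCl pH 8 with Tween 20, after 15 min compound preincubation at room temperature. Fluorescence change, last versus first of five reads.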
12-hLO inh: blocks human 12-lipoxygenase activity. 150,000 compounds, 0.12% hits. purified 12-hLO, xylenol orange hydroperoxide absorbance. Potency, µM (doses to about 57.1 µM), for the others: at the top dose activity change, negative = inhibition, most hits filed as inhibitors. AID 1452; further: potency means the concentration at half of the fitted maximal effect; nearly all actives have a fitted effect of over 55% in size
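Purified human 12hLO (150 nM), preincubated 15 min with compound, then 40 uM arachidonic acid for 30 min, room temperature, Hepes pH 7.0 with 0.01% Triton X-100. Hydroperoxide detected by ferrous iron/xylenol orange; 573/405 nm absorbance ratio gives reaction progress.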
IMPase cell inh: membrane-permeable compound that blocks inositol monophosphatase; P97697; 120,000 tested, under 10 active; inhibition (IP1 accumulation), % at 46.1 µM; CHO-M1 cells, IP1 accumulation, HTRF TR-FRET ratio; AID 901; active means well fitted curve in the direction sought with a large enough effect in the signal ratio, not every such curve was filed as active; inconclusive means small, poorly fitted or top-dose-only effect, or a change in a side signal; inactive means no such curve, though single readings can be large or run the other way; the % refers to the signal ratio;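 further: cells stimulated with carbachol in lithium chloride buffer; plate controls were DMSO basal wells for no effect and reference inhibitor wells for full effect; higher means more IMPase inhibition seen as more IP1 and lower FRET ratio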
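CHO-M1, 2000 cells/well, cultured 16–30 h; cpd up to 46 uM; carbachol (50 uM solution, stimulation buffer w/ 50 mM LiCl, pH 7.4), 30 min 37C; IP-One TR-FRET, 10 min RT; Ex 320/Em 665, 620; Hill-fit AC50.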
An asterisk follows results filed as active; u = inconclusive; x = not tested or not shown; [ ] = another dose, or the depositor's remark. Unless noted, the call rests on the fitted dose curve; in most records, active means well fitted curve in the direction sought with a large enough effect; inconclusive means small, poorly fitted or top-dose-only effect, or another doubt; inactive means no such curve, though single readings can be large; an effect the other way counts as inactive or inconclusive. Unless noted, on the % scale 0 is the no-effect control and ±100 the full control effect.

SMILES | ALDH1A1 inh | IMPase Li inh | PNC assembly inh | HPGD block | 12-hLO inh | IMPase cell inh
COc1ccc(Cl)cc1-n1c(C)cc(C=O)c1C | 12.6µM* | 21.1%[38.3 µM] | -11.5 | 14.1µM* | 1.6% | 12.0
CCc1ccccc1NC(=O)c1nnn(CC(=O)Nc2ccccc2C)c1N | -10.1% | -10.2%[38.3 µM] | -102.2* | -4.0% | 1.3% | -10.9
CC(C)CO/N=C1/C[C@@H](O)[C@@H](O)[C@@H]2[C@@H]3C(=O)N([C@@H](C)c4ccccc4)C(=O)[C@H]3CC[C@@H]12 | 7.8%[13.5 µM] | x | x | x | x | x
O=C(CCNS(=O)(=O)c1cccc2nonc12)NC1CCCc2ccccc21 (stereo unspecified) | 14.1µM* | -3.4%[38.3 µM] | u | -4.9% | 0.4% | 5.4
Cc1nc(SCC(=O)c2ccccc2)n[nH]1 | 22.4µM* | -2.9%[38.3 µM] | u | u | -26.6% | 4.4
Cc1ccc(S(=O)(=O)Cn2nnnc2C(CC(C)C)N2CCN(c3ccc(F)cc3)CC2)cc1 (stereo unspecified) | 0.2% | 9.3%[38.3 µM] | -114.9* | -14.5% | -2.3% | -6.6
O=C(C1CCN(S(=O)(=O)c2ccc(Br)s2)CC1)N1CCN(c2cccc(C(F)(F)F)c2)CC1 | x | x | x | x | x | -2.4
CN1CCN(C(=S)c2ccc(Br)cc2)CC1 | -38.8% | x | -16.3 | x | 1.6% | 5.7
C=CCc1cc(C)ccc1OCCOCCn1ccnc1 | 25.1µM* | 7.8% | 29.2 | 1.2% | -0.6% | x
CC(=O)Nc1cccc(NC(=O)CSc2nc3ccccc3o2)c1 | -0.4% | -5.2% | 31.7 | -5.9% | 6.2% | x
O=C(O)c1cc(=O)[nH]c(SCc2ccccc2)n1 | -12.8%[13.5 µM] | 14.1% | x | -9.3% | 0.8%[11.4 µM] | x
O=C(O)C1OC(O)C(O)C(O)C1O (stereo unspecified) | 10.2% | 10.3% | x | 1.8% | -2.3% | -7.8
CCCOc1ccc(OCCN2CCCC(C)C2)cc1 (stereo unspecified) | u | 22.8% | 9.0 | -8.8% | -1.4% | x
CCOc1ccc(-c2nn(-c3ccccc3)cc2C2NC(=O)NC(C)=C2C(=O)OC(C)C)cc1C (stereo unspecified) | x | x | x | x | x | 4.0
COc1ccc(NC(=O)CSc2nc3c(c(=O)n2-c2ccccc2OC)SCC3)cc1 | 11.2µM* | 16.6%[38.3 µM] | -24.3 | -5.1% | -14.2% | -2.9
Fc1cccc(Cc2noc(CN3CCCN(C4Cc5ccccc5C4)CC3)n2)c1 | 3.55µM* | 20.8% | x | x | x | x
CC(C)CCCC(C)C1CCC2C3CC(=O)[C@H]4CC(O)CC[C@]4(C)C3CC[C@@]12C (stereo partly specified) | -11.2% | -0.3% | x | -10.4% | 5.7% | x
Cc1cccc(C)c1Nc1nc2ccccc2nc1NS(=O)(=O)c1ccccc1 | x | x | x | x | x | 5.7
O=C(CCN1CCCCC1)c1ccc2c(c1)OCO2 | u | 2.8%[38.3 µM] | 8.1 | u | -8.6% | 7.8
CCOC(=O)COc1ccccc1/C=C\[N+](=O)[O-] | 4.47µM* | 20.9% | u | 15.8µM* | -15.3% | 15.5
CCCCCCCCCCCCCCCC(=O)OC(CO)CO | -2.7% | -2.6% | x | -21.1% | -4.0% | x
O=C(CSc1nnnn1-c1ccc(F)cc1)NC1CCCCC1 | u | 14.7%[38.3 µM] | 13.4 | -10.1% | 3.9% | -5.6
CC(=O)OCC(=O)[C@@]12OC3(CCCC3)OC1CC1C3CCC4=CC(=O)C=C[C@@]4(C)[C@]3(F)C(O)C[C@]12C (stereo partly specified) | -3.4% | 4.7% | x | -7.3% | -1.5% | x
Cc1ccc(NC(=O)c2cnccn2)cc1 | -1.6% | -4.8% | x | x | x | x
COc1ccccc1-n1cc(-c2ccc(Cl)cc2)[nH]c1=O | 11.2µM* | 6.1% | 39.3 | -6.3% | -1.2% | -4.1
SMILES | ALDH1A1 inh | IMPase Li inh | PNC assembly inh | HPGD block | 12-hLO inh | IMPase cell inh
O=C1C=C[C@@H](O)[C@H]2[C@@H]3C(=O)N(Cc4ccccc4)C(=O)[C@@H]3CC[C@H]12 | 3.16µM* | x | x | x | x | x
CCOC(=O)c1c(-c2ccco2)csc1N | 20µM* | -16.0%[38.3 µM] | 1.8 | -27.9% | -19.8% | -6.9
O=C1C(NS(=O)(=O)c2cccs2)=C(N2CCN(c3ccccc3)CC2)C(=O)c2ccccc21 | 3.55µM* | 48.6%[38.3 µM] | u | -25.0% | -9.6% | 17.9
Cc1cc(N/N=C/c2c[nH]c3ccccc23)c2ccccc2n1 | u | 0.4% | x | x | x | x
O=C(CN1CCC(Cc2ccccc2)CC1)Nc1ccc2c(c1)OCCO2 | 28.2µM* | 13.8%[38.3 µM] | 16.1 | -7.9% | 1.2% | 1.1
COc1cc(/C=C2\CCCc3c2nc2ccccc2c3C(=O)O)cc(OC)c1O | 14.1µM* | x | x | x | x | x
N#CCN1C(=O)C2CCCN2c2ccc(S(=O)(=O)N3CCOCC3)cc21 (stereo unspecified) | 10µM* | -1.9% | x | x | x | x
COC(=O)N1C2CC(=O)O[C@@H]3c4cc5c(cc4[C@]1(C)[C@@]3(Br)c1ccccc12)OCO5 | u | 0.3% | x | u | -15.2%[11.4 µM] | x
Cc1ccccc1-c1nnc(CN2CCN(c3cccc(C)c3C)CC2)o1 | x | x | x | x | x | 7.9
C[C@@]12CCC(=O)C=C1CC[C@H]1[C@@H]2[C@@H](O)C[C@]2(C)[C@@H]1CC[C@@]2(O)C(=O)COC(=O)C1CCCC1 | x | x | x | x | 4.8%[11.4 µM] | x
COc1ccc(NC(=O)c2cc(C(C)C)on2)cc1OC | u | -8.6%[38.3 µM] | 3.2 | -13.7% | 3.4% | 3.5
CCN(CC)S(=O)(=O)c1cccc(-c2nnc(SCC#N)n2Cc2ccccc2)c1 | 10µM* | -1.5%[38.3 µM] | -21.1 | -5.8% | -6.4% | 10.4
Cc1cc(/C=N/n2cnnc2)c(O)c([N+](=O)[O-])c1 | -5.9% | 0.4% | -118.2* | -22.1% | -1.0% | x
COCCn1c(SCC(=O)N2CCCCC2)nc2cccnc21 | -5.6% | -3.3%[38.3 µM] | -82.9* | -7.4% | 2.8% | 15.8
O=C(Nc1ccc(N2CCCC2)c(Cl)c1)c1cccnc1 | 8.91µM* | 21.9% | 251.6 | -25.9% | 2.5% | 7.2
Cn1c(=O)c2c(nc(-n3ccnc3)n2C)n(C)c1=O | 2.1% | 1.8%[38.3 µM] | u | -2.7% | 6.8% | 2.4
COc1cccc(C2=CC(c3ccc(N(C)C)cc3)n3ncnc3N2)c1 (stereo unspecified) | 10µM* | 1.1%[38.3 µM] | u | -20.0% | -19.0% | -1.0

Assay outcomes deposited in PubChem by National Center for Advancing Translational Sciences (NCATS).
